Experimental data from PubChem BioAssay (NCATS).
Inconclusive results are not listed. Entries that show only a call come without a potency. Active and inactive are the calls of the source. Unless noted, calls follow the shape of the dose curve; as a rule, active = well fitted curve in the direction sought with a large enough effect; inconclusive = small, poorly fitted or top-dose-only effect, or another doubt; inactive = no such curve, though single readings can be large; an effect the other way counts as inactive or inconclusive.

Columns and labels:
[1] = target: Ubiquitin carboxyl-terminal hydrolase 1 (Homo sapiens) (UniProt O94782); test: Inhibitors of USP1/UAF1: Pilot qHTS (AID 504865);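 also: rhodamine fluorescence freed from ubiquitin-rhodamine substrate followed over time; top concentration of the series differs between compounds; nearly all actives have a fitted effect of over 35% in size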
Sequence of Ubiquitin carboxyl-terminal hydrolase 1 (Homo sapiens) (O94782 whole entry, looked up): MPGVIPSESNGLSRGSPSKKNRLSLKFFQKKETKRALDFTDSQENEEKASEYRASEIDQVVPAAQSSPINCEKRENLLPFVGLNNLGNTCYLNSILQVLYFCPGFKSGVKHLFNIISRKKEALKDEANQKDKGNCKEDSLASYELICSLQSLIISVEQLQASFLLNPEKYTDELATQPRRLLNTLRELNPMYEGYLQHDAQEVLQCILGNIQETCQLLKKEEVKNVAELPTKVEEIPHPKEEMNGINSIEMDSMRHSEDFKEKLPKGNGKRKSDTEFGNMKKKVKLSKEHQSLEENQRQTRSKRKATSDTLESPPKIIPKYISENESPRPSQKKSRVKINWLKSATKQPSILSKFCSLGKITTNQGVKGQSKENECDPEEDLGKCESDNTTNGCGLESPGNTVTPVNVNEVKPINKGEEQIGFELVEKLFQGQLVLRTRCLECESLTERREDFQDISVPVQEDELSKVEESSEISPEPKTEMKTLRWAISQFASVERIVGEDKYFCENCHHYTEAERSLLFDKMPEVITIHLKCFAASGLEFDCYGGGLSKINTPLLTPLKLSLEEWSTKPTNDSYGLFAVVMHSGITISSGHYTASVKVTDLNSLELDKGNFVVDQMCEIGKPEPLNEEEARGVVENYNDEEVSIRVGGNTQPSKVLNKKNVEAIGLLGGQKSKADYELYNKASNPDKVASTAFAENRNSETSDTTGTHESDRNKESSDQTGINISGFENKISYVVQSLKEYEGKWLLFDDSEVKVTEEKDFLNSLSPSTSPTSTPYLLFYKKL
Summary of the method: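 Deubiquitinase activity followed as kinetic rhodamine fluorescence release from 150 nM Ub-Rho. 1 nM USP1/UAF1 with compound, after 15 min room-temperature preincubation, in HEPES pH 7.8 buffer containing TCEP, EDTA, BSA and Tween-20.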

[2] = target: Luciferin 4-monooxygenase (Photinus pyralis) (UniProt P08659); test: Biochemical firefly luciferase enzyme assay for NPC (AID 624030);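 also: purified P. pyralis luciferase at 10 nM with luciferin and ATP substrate; nearly all actives have a fitted effect of over 70% in size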
Sequence of Luciferin 4-monooxygenase (Photinus pyralis) (P08659 whole entry, looked up): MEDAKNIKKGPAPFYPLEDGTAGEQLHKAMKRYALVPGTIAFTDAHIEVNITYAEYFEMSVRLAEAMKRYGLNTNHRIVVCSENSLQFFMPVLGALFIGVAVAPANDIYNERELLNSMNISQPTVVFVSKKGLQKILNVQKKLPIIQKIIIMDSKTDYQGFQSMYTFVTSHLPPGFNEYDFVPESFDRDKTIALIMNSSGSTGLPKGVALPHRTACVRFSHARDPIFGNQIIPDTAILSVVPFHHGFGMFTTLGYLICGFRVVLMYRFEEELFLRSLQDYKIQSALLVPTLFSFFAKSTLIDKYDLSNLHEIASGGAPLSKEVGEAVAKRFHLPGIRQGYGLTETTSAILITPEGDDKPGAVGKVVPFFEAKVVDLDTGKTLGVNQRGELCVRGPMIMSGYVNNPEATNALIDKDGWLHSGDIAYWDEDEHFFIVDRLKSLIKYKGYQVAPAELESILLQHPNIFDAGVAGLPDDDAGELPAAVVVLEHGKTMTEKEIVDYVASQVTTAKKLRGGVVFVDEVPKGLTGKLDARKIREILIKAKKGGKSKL
Summary of the method: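 Direct inhibition of firefly luciferase enzyme (10 nM final, 50 mM Tris Acetate) assessed by luminescence within 5 minutes. Percent activity scaled between DMSO and PTC124 positive control, with concentration-effect curves classified by fit quality and response.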

[3] = S16 Schwann cell viability assay (CellTiter-Glo assay) (AID 624031);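 also: native untransfected S16 rat Schwann cells; cellular ATP luminescence as a viability measure; nearly all actives have a fitted effect of over 70% in size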
Summary of the method: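 Following overnight culture in 10% FBS DMEM, parental S16 rat Schwann cells are dosed for 24 h at 37 °C. Viability is read as CellTiter-Glo luminescence and expressed as % activity relative to DMSO (0%) and no-cell wells.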

[4] = S16 Schwann cell PMP22 intronic element firefly luciferase assay (AID 624032); also: nearly all actives have a fitted effect of over 30% in size; also: potency is read from the fitted curve at half-maximal effect
Summary of the method: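 Luciferase reporter of PMP22 intronic-element expression in stably transfected S16 rat Schwann cells, read by ONE-Glo luminescence after 24 h compound exposure at 37 C. Activity scaled between DMSO (0%) and positive-control PTC124; concentration-effect curves quality-classified.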

[5] = S16 Schwann cell PMP22 intronic element beta-lactamase assay (AID 624044; calls by dose curve; also: nearly all actives have a fitted effect of over 15% in size; also: potency is read from the fitted curve at half-maximal effect); conditions: S16 rat Schwann cells, PMP22 element beta-lactamase FRET, 24 h; ratio activity, negative = inhibition: at 38.3 µM (top of the series)
Summary of the method: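 Rat S16 Schwann cells with beta-Lac driven by a PMP22 intronic element, compound-treated 24 h at 37 °C. LiveBLAzer FRET B/G read: 460 nm normalized to potassium clavulanate vs DMSO; 535 nm FRET as viability; concentration-effect curves classified.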

W2 = test: qHTS profiling for inhibitors of Plasmodium falciparum proliferation (AID 504749); also: nearly all actives have a fitted effect of over 60% in size; also: potency is read from the fitted curve at half-maximal effect; conditions: P. falciparum in erythrocytes, SYBR Green DNA, 72 h; series mostly up to 28.7 µM
Summary of the method: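 Three-day growth assay of blood-stage parasites in erythrocytes (0.3% parasitemia, 2.5% hematocrit) at 37 C, 5% CO2, quantified by SYBR Green DNA staining after overnight detergent lysis.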

Row | SMILES | Potency [1] | Potency [2] | Potency [3] | Potency [4] | Potency [5] | Potency (W2) | ratio activity, negative = inhibition [5]
1 | CC(C)C[C@@H](NC(=O)[C@@H](Cc1ccccc1)NC(=O)c1cnccn1)B(O)O | inactive | inactive | inactive | 5.1 nM (active) | 22.4 nM (active) | 60.1 nM (active) | 
2 | C=C[C@H]1CN2CCC1C[C@H]2[C@H](O)c1ccnc2ccc(OC)cc12 (stereo not given in full) |  | inactive | inactive | inactive |  | 338 nM (active) | -10.4% (active)
3 | CCCCN1CC(O)C(O)C(O)C1CO (stereo not given) | inactive |  | inactive | inactive | inactive | inactive | 
4 | C=CCn1c(=O)n(C2OC(CO)C(O)C2O)c2nc(N)[nH]c(=O)c21 (stereo not given) | inactive |  |  | inactive | inactive | inactive | 
5 | NC(C(=O)O)c1ccc(O)cc1 (stereo not given) |  | inactive | inactive | inactive |  | inactive | 
6 | O=C(O)CC(O)CC(O)/C=C/c1c(C2CC2)nc2ccccc2c1-c1ccc(F)cc1 (stereo not given) | inactive |  | inactive |  |  | inactive | 
7 | CCCC[C@H](O)c1ccccc1 | inactive |  | inactive | inactive | inactive | inactive | 
8 | O=C1[C@@H]2C[C@@H]3C[C@H]1C[C@@](O)(C3)C2 |  | inactive | inactive |  | inactive | inactive | 
9 | O=c1ccn(C2OC(COP(=O)(O)OC3C(CO)OC(n4ccc(=O)[nH]c4=O)C3O)C(O)C2O)c(=O)[nH]1 (stereo not given) | inactive | inactive | inactive | inactive | inactive | inactive | 
10 | CC(C)(C)C(=O)OCC(=O)C1CCC2C3CCC4=CC(=O)CCC4(C)C3CCC12C (stereo not given) | inactive | inactive |  |  | inactive | inactive | 
11 | CC[C@@H](C)C(N)C(=O)O (stereo not given in full) | inactive |  |  | inactive |  | inactive | 
12 | CO/N=C(/C(=O)N[C@@H]1C(=O)N2C(C(=O)O)=C(CSc3nc(C)c(CC(=O)O)s3)CS[C@H]12)c1csc(N)n1 | inactive | inactive | inactive | inactive | inactive | inactive | 
13 | C=C1[C@@H]2CC[C@H](C2)C1(C)C |  | inactive | inactive | inactive | inactive | inactive | 
